Measurements from PubChem BioAssay AID624169 (The Scripps Research Institute Molecular Screening Center, 2012).
The campaign covered roughly 360,000 compounds. About 2,400 (0.67%) were called active. The list comes from a sample in which actives are over-represented; it also holds similar structures and randomly drawn compounds. A number with no mark means an inactive call.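 The calls were made as follows: active = activation above a run cutoff, the mean activation of all tested compounds plus 3 SD (cut at about 14% in these data); inactive = the rest.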

target: 5-hydroxytryptamine receptor 2A (Mus musculus) (UniProt P35363); assay: mouse Htr2a agonists via beta-arrestin recruitment, primary screen, cell-based, luminescence (AID 624169); conditions: CHO-K1 mHTR2A beta-arrestin complementation, at 7.6 µM, hits give high values, percent of 30 µM serotonin response;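 also: 0% = plate median of compound wells and 100% = 30 µM serotonin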
Sequence (P35363 whole entry, looked up): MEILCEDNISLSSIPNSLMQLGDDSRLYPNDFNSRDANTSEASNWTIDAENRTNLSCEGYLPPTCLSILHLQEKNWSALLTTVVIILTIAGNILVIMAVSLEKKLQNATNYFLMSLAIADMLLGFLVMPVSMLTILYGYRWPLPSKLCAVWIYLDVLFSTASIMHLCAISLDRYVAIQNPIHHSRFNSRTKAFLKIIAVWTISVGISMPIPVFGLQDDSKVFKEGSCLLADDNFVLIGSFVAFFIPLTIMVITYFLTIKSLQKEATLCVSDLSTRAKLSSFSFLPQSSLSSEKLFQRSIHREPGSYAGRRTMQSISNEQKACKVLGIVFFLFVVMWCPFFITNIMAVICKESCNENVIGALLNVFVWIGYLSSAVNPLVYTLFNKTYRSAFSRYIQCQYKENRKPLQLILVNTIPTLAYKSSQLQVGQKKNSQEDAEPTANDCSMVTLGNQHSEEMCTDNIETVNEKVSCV

Row | SMILES | activation
1 | Cn1c2c(c(=O)n(C)c1=O)C(c1cccc([N+](=O)[O-])c1)Nc1ccccc1O2 (configuration not stated) | -3.64%
2 | COc1cc(NC(=O)C2CCN(c3cnccn3)CC2)cc(OC)c1 | -2.92%
3 | CC(=O)Nc1ccc(S(=O)(=O)N2CCC(N(C)CCC(C)C)CC2)cc1 | 6.97%
4 | COc1ccc(C(C)(C)C)cc1NC(=O)CCN1C(=O)C2CCCCC2C1=O (configuration not stated) | -4.43%
5 | COc1ccc(/C=N/Nc2ccccc2C(=O)O)cc1 | 15.9% (active)
6 | O=C(OCc1nnc(-c2ccccc2)o1)c1ccc2c(c1)C(=O)N(CCc1ccccc1)C2=O | 1.62%
7 | O=C(NCc1ccco1)c1cccn2c(=O)c3c4c(sc3nc12)CCCC4 | 19.5% (active)
8 | CCCCn1c(N)c(N(CCOC)C(=O)c2sc3ccccc3c2Cl)c(=O)[nH]c1=O | -2.4%
9 | C/C(=N\NC(=O)COc1c(C)cccc1C)c1cccs1 | 14.4% (active)
10 | CCCNC(=O)C1(C)CCN1C(=O)C1(c2ccccc2)CC1 (configuration not stated) | -0.58%
11 | Cc1ccc(C2(c3ccc(C)cc3)NC(=O)N(Cc3c(C)noc3C)C2=O)cc1 | -0.69%
12 | CCOCCCNC(=O)C(=O)NCCCOCC | 0.95%
13 | Cc1noc(C)c1S(=O)(=O)N(CC(=O)NCc1ccc(Cl)cc1)c1ccc2c(c1)OCO2 | 10.9%
14 | COCc1cc(=O)oc2cc(NS(=O)(=O)c3ccc(C)cc3)ccc12 | 6.31%
15 | CCc1cc(C(c2ccccc2OC)N2CCOCC2)c(NC(=O)c2ccccc2)s1 (configuration not stated) | -2.8%
16 | Cc1ccc(NC(=O)CN(C)Cc2ccc(F)cc2)c([N+](=O)[O-])c1 | 1.68%
17 | Cc1[nH]c2ccccc2c1CCN(Cc1cccs1)C(=S)NC(C)(C)C | 24.1% (active)
18 | Cc1ccc(S(=O)(=O)N2CCN(Cc3cccc(C)c3O)CC2)cc1 | -3.27%
19 | CC(C(=O)N1CCc2ccccc21)N(C)CC(=O)Nc1ccc(F)cc1 (configuration not stated) | -3.41%

Row | SMILES | activation
20 | CC(C)NS(=O)(=O)c1ccc(CCC(=O)N2CCOCC2)cc1 | -3.51%
21 | Cc1nnc(C)c2c(C)n(N)c(C)c12 | -1.02%
22 | Cc1cc(C(=O)OCC(=O)N2C(C)CCCC2C)c2ccccc2n1 (configuration not stated) | 5%
23 | Cc1ccc(NC(=O)CSc2nnc(CNC(=O)c3ccccc3F)o2)cc1 | -0.39%
24 | O=C(Nc1cccc(Cc2ccccc2)c1)Nc1ccc2nc([C@@H]3O[C@H](CO)[C@@H](O)[C@H](O)[C@H]3O)[nH]c2c1 | -13%
25 | CCOC(=O)c1ccc(NC(=O)CCn2c(=O)oc3ccccc32)cc1 | -5.94%
26 | COC(=O)c1ccc(-c2c(-c3ccccc3)ncc3cc(OC)c(OC)cc23)cc1 | 6.54%
27 | O=C(OCC(=O)N1CCOCC1)c1ccc2ccccc2c1 | 14.5% (active)
28 | Nc1cc(C(=O)N2CCN(c3ccccc3Cl)CC2)ccc1N1CC2CC(C1)c1cccc(=O)n1C2 (configuration not stated) | 17.7% (active)
29 | COC(=O)[C@@]1(Cc2ccc(F)cc2)[C@H]2c3cc(C(=O)N4CCCC4)n(Cc4ccc(OC(F)(F)F)cc4)c3C[C@H]2CN1C(=O)c1ccccc1 | 1.1%
30 | Nc1[nH][nH]c(=O)c1N=Nc1ccc2c(c1)OCO2 | -2.91%
31 | Cc1ccc(NC(=O)CSc2nnc(COc3ccccc3C)o2)cc1 | 40.1% (active)
32 | CC1CC(=S)Nc2ccccc2N1Cc1ccccc1 (configuration not stated) | -4.32%
33 | O=C(c1ccc2ccccc2n1)N1CCN(c2ccccc2Cl)CC1 | 7.25%
34 | COC(=O)[C@]12CCCCC=C1N(CCC1=CCCCC1)C(=O)[C@H](CC(=O)NCC1CCCCC1)C2 | 19.2% (active)
35 | COCc1cc(C(C)=O)ccc1OC | 2.94%
36 | COc1ccc(-c2nnc(SC(C)C(=O)NC3CC3)o2)cc1 (configuration not stated) | -2.06%
37 | CCOc1cc(C(=O)OCC(=O)Nc2cccc(C)c2)ccc1OCC(=O)N1CCOCC1 | -2.12%
38 | COC(=O)c1ccc(CSc2nnc(NC(C)C)s2)cc1 | 16% (active)

Row | SMILES | activation
39 | Nc1c(N(Cc2ccco2)C(=O)c2cccc(F)c2)c(=O)[nH]c(=O)n1Cc1ccccc1 | 16.4% (active)
40 | C=CCNC(=O)C12CC3CC(C1)CC(C(=O)NCC=C)(C3)C2 | -0.48%
41 | CC(=O)Nc1ccc(C(=O)N(C2=NC(C)CS2)c2ccc(Cl)cc2)cc1 (configuration not stated) | -3.34%
42 | O=C(CSc1nn(-c2ccc(F)cc2)c(=S)s1)NC1CCS(=O)(=O)C1 (configuration not stated) | -0.71%
43 | COC(=O)c1ccc(CSc2nncn2C)cc1 | 4.16%
44 | Cc1csc2ncc(C(=O)N(Cc3ccccc3)c3ccccn3)c(=O)n12 | 0.53%
45 | Cc1ccc(C(=O)NC2CC(C)(C)NC(C)(C)C2)c(C)c1 | 3.41%
46 | O=C(Cc1ccsc1)N1CCN(S(=O)(=O)c2cc(C(F)(F)F)cc(C(F)(F)F)c2)CC1 | 16.3% (active)
47 | N#Cc1c(NC(=O)C2CC(Cl)=CCC2C(=O)O)sc2c1CCCCC2 (configuration not stated) | 5.86%
48 | CCCCOCCCNC(=O)C[C@@H]1C[C@@]2(C(=O)OC)CCCCC=C2N(CCC2=CCCCC2)C1=O | -1.53%
49 | CCOC(=O)/C=C/c1ccc(C(F)(F)F)cc1S(=O)(=O)NC(C)(C)C | -0.74%
50 | COc1ccc(OC)c(C(O)c2ncc(-c3cccc(C(F)(F)F)c3)[nH]2)c1 (configuration not stated) | -2.32%
51 | O=C(C[C@H]1C[C@@H]2c3cc(NC(=O)C4CCC4)ccc3O[C@@H]2[C@H](CO)O1)NC1CCCCC1 | -0.85%
52 | O=C(O)c1ccccc1Cc1ccc(F)c2ccccc12 | -0.35%
53 | O=C(CSc1nnc(-c2ccncc2)o1)Nc1cccc(Cl)c1 | -0.76%
54 | COc1nc(NC2CCCCC2)nc(N2CCCCCC2)n1 | -0.64%
55 | Cc1ccc(CN2CCN(c3ncccn3)CC2)c(C)c1 | 25.6% (active)
56 | COC(=O)c1ccc(NS(=O)(=O)c2cc3c4c(c2)C(C)C(=O)N4CCC3)cc1 (configuration not stated) | 2.55%
57 | O=C(NCc1ccccc1)[C@@H]1CSC2c3ccccc3C(=O)N21 (some centres not stated) | 1.3%
